MBD2 inh – blocks human MBD2 binding to methylated DNA; Q9UBB5; TR-FRET, MBD2 binding to methylated oligonucleotide; inhibition, % at 4.4 µM; 370,000 tested, 0.31% active; AID 686964; in the data active = inhibition above about 13%
Target sequence (Q9UBB5 whole entry, looked up): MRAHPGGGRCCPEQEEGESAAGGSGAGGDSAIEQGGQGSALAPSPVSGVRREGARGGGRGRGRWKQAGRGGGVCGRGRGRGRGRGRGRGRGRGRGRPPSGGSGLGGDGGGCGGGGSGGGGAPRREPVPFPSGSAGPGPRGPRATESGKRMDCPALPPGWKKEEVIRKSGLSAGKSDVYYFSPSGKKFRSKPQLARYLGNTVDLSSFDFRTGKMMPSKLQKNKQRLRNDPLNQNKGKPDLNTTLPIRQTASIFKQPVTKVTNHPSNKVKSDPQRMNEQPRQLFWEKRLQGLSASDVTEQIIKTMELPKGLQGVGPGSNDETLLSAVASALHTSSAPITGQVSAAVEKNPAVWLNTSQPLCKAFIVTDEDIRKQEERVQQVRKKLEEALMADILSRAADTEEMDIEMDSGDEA
UHRF1 MBD2 ctr – human UHRF1 methylated DNA binding inhibitors | Q96T88 | UHRF1 binding to methylated oligo, TR-FRET | inhibition, % at 4.4 µM | 370,000 tested, 0.75% active | AID 687016; in the data active = inhibition above about 21%;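 note: UHRF1 SRA domain binding a hemimethylated CpG hairpin DNA probe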
LEDGF integ inh – blocks HIV-1 LEDGF/p75-dependent DNA integration; TR-FRET IN-LEDGF/p75 DNA integration, Eu/Cy5; inhibition, % at 3.7 µM; 370,000 tested, 0.64% active;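 active = inhibition above the screen-wide mean plus 3 SD, cut at about 13% in these data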;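 note: signal is the Cy5 over europium emission ratio at 671 and 618 nm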
PLC-gamma1 inh – PLC-gamma1 (human) inhibition, primary screen | P19174 | purified PLC-gamma1, fluorogenic substrate, fluorescence | inhibition, % at 12.2 µM | 370,000 tested, 0.84% active; in the data active = inhibition above about 9.5%
PLC-beta3 inh – inhibitors of human phospholipase C beta3; Q01970; Purified PLC-beta3, fluorogenic substrate, fluorescence; inhibition, % at 12.2 µM; 370,000 tested, 0.18% active; AID 720704
PLCg1 ctr – counter-screen for PLC-beta3 inhibitors: inhibitors of human PLC-gamma1. 3,300 tested, 3.1% active. purified PLC-gamma1, fluorogenic substrate, fluorescence. inhibition, % at 12.3 µM. shares compounds with PLC-gamma1 inh; in the data active = inhibition above about 9.5%
PLCb3 confirm – confirmation of human PLC-beta3 inhibitors. shares compounds with PLC-gamma1 inh. purified PLC-beta3, fluorogenic substrate fluorescence. inhibition, % at 12.3 µM. 3,300 tested, 1% active. AID 743261
Large screens that a line does not name were inactive (follow-up assays come after a bar, where shown). This is a sample that favours compounds with a hit; in the whole collection about 2.4% have one here. Cut-off read from the data, not from the text of the source, unless noted: active = inhibition above about 11%; inactive = the rest.

CCN1C(=O)/C(=C2\SC(=S)N(c3c(C)n(C)n(-c4ccccc4)c3=O)C2=O)c2ccccc21	PLC-beta3 inh 11 | PLCg1 ctr inactive | PLCb3 confirm inactive
CC(C)C[C@H](NC(=O)c1nc[nH]c1C(=O)N[C@@H](CC(C)C)C(=O)OCc1ccccc1)C(=O)OCc1ccccc1	none
Clc1ccc(-c2ccc(C=Nc3ccc(N4CCOCC4)cc3)o2)c(Cl)c1	none
CCS(=O)(=O)Nc1c(C)n(C)n(-c2ccccc2)c1=O	PLC-gamma1 inh 9.6 | PLCg1 ctr inactive | PLCb3 confirm inactive
COC(=O)C1CN(Cc2ccc(OC)cc2)CCS(=O)(=O)N1Cc1cn(CCOC(C)=O)nn1 (stereo not drawn)	none
O=C(c1ccco1)N1CCN(Cc2nnc(-c3ccccc3F)o2)CC1	PLC-gamma1 inh 9.8 | PLCg1 ctr inactive | PLCb3 confirm inactive
CN(C)S(=O)(=O)c1cc(NC(=O)[C@H](Cc2ccccc2)N2C(=O)c3ccccc3C2=O)ccc1Cl	PLC-beta3 inh 11 | PLCg1 ctr inactive | PLCb3 confirm inactive
CS(=O)(=O)c1nc(-c2ccc(Br)cc2)n[nH]1	PLC-gamma1 inh 18 | PLCg1 ctr 15 | PLCb3 confirm inactive
Cc1nn(C)cc1CN(C)C(=O)CCc1nnc(CCC2CCCCC2)o1	PLC-gamma1 inh 11 | PLCg1 ctr inactive | PLCb3 confirm inactive
O=C(c1ccco1)N1CCN(C(=O)C2CC(c3ccccc3F)=NO2)CC1 (stereo not drawn)	PLC-gamma1 inh 14 | PLCg1 ctr inactive | PLCb3 confirm inactive
CCOC(=O)c1c(C)oc2ccc(OCC(N)=O)cc12	PLC-gamma1 inh 14.9, PLC-beta3 inh 11.2 | PLCg1 ctr inactive | PLCb3 confirm inactive
c1ccc(-c2nnc(SCC3CCCCO3)nc2-c2ccccc2)cc1 (stereo not drawn)	PLC-gamma1 inh 17 | PLCg1 ctr inactive | PLCb3 confirm inactive
CN(CC(=O)NCCN1CCN(Cc2ccccc2)CC1)S(=O)(=O)c1cccc2nsnc12	none
NC(=O)NC(=O)COC(=O)CCSc1ccccc1	PLC-beta3 inh 11 | PLCg1 ctr inactive | PLCb3 confirm inactive
Nc1cc(Nc2ccccc2)c2nonc2c1[N+](=O)[O-]	PLC-gamma1 inh 10.7 | PLCg1 ctr inactive | PLCb3 confirm inactive
C/C(=N\NC(=O)c1ccccc1O)c1cccc(NC(=O)c2ccccc2)c1	none
Cc1cccc(NC(=O)COc2ccc3c(c2)CCC3)n1	none
CC(=O)Nc1ccccc1NC(=O)C/C(C)=N/NC(=O)c1ccc([N+](=O)[O-])c(Cl)c1	none
CC(C)C(c1nnnn1Cc1ccccc1)N1CCN(Cc2ccco2)CC1 (stereo not drawn)	none
O=C(NCCc1ccc(O)cc1)c1[nH]c(C(F)(F)F)nc1-c1ccccc1	PLC-gamma1 inh 13 | PLCg1 ctr inactive | PLCb3 confirm inactive
COc1ccc(C(C)NCCC(c2ccc(OC(C)C)cc2)c2ccccc2OC)cc1 (stereo not drawn)	PLC-gamma1 inh 16 | PLCg1 ctr inactive | PLCb3 confirm inactive
NC1=NC[C@H](Cc2ccc(O)cc2)N1CCc1cc(C(F)(F)F)cc(C(F)(F)F)c1	PLC-gamma1 inh 10 | PLCg1 ctr inactive | PLCb3 confirm inactive
CCC(=O)OCC(=O)Nc1ccc(OC)cc1[N+](=O)[O-]	none
O=C(Nc1cccc(OC(F)(F)F)c1)C1Cc2c(-c3cccc(F)c3)ccnc2O1 (stereo not drawn)	PLC-gamma1 inh 12 | PLCg1 ctr inactive | PLCb3 confirm inactive
Cc1cccc(C)c1-n1ncc(C(=O)NC2CCCC2)c1C1CCNCC1	PLC-gamma1 inh 15 | PLCg1 ctr inactive | PLCb3 confirm inactive
Cc1c(C(=O)OCC(=O)Nc2c(C)n(C)n(-c3ccccc3)c2=O)cccc1[N+](=O)[O-]	none
Cc1cccc(NC(=S)N(Cc2cccc(Br)c2)CC2CCC(C(=O)O)CC2)c1 (stereo not drawn)	PLC-gamma1 inh 11 | PLCg1 ctr inactive | PLCb3 confirm inactive
O=C(C[n+]1ccccc1)N/N=C/c1ccco1	PLC-gamma1 inh 9.5 | PLCg1 ctr inactive | PLCb3 confirm inactive
COc1cc(NC(=O)NC2CCCCN(Cc3cccc(Cl)c3)C2=O)cc(OC)c1 (stereo not drawn)	none
CN(Cc1cccc(Cl)c1Cl)C(=O)CCNC(=O)c1ccco1	PLC-gamma1 inh 12 | PLCg1 ctr inactive | PLCb3 confirm inactive
NC(N)=NS(=O)(=O)c1ccc(NC(=S)NC(=O)/C=C/c2ccco2)cc1	none
CC(NC(=O)CCn1nc(-c2ccc(Cl)cc2)ccc1=O)c1ccccc1 (stereo not drawn)	PLC-gamma1 inh 10 | PLCg1 ctr inactive | PLCb3 confirm inactive
O=C(CN1C(=O)c2ccccc2S1(=O)=O)N1CCN(Cc2ccc3c(c2)OCO3)CC1	PLC-gamma1 inh 9.7 | PLCg1 ctr inactive | PLCb3 confirm inactive
CCc1ccc(/C=C2\SC(=S)N(CCC(=O)Nc3cc(C)on3)C2=O)cc1	none
Cc1c(NC(=O)C2CCCN2S(=O)(=O)c2ccccc2)c(=O)n(-c2ccccc2)n1C (stereo not drawn)	PLC-beta3 inh 13 | PLCg1 ctr inactive | PLCb3 confirm inactive
Cc1nc(CNS(=O)(=O)c2cccc(F)c2)cs1	none
CC(C)CC(=O)OCc1cn(-c2ccccc2)nn1	PLC-gamma1 inh 15 | PLCg1 ctr inactive | PLCb3 confirm inactive
COc1ccc(/C=C/C(=O)O)cc1S(=O)(=O)N1CCc2ccccc2C1	none
O=C(O)c1ccc(S(=O)(=O)NCC2CCCO2)cc1 (stereo not drawn)	PLC-gamma1 inh 11 | PLCg1 ctr inactive | PLCb3 confirm inactive
COc1ccc(C2C(C(=O)NCCN(C)C)c3cc(OC)c(OC)cc3C(=O)N2C)cc1OC (stereo not drawn)	none
COc1cc(NS(=O)(=O)c2ccc(NC(=O)NC3CCCCC3)cc2)nc(OC)n1	PLC-gamma1 inh 10 | PLCg1 ctr inactive | PLCb3 confirm inactive
O=C(CCc1nc2ccccc2s1)OCc1ccccc1	PLC-beta3 inh 11 | PLCg1 ctr inactive | PLCb3 confirm inactive
CC(C)Oc1cccc(-c2csc(N3CCC(C(N)=O)CC3)n2)c1	none
COc1ccc(CC(=O)N/N=C/c2cccn2-c2ccc([N+](=O)[O-])cc2)cc1OC	PLC-gamma1 inh 12 | PLCg1 ctr inactive | PLCb3 confirm inactive
CCOC(=O)c1ccc(NC(=O)c2nc[nH]c2C(=O)NC2CCN(C(=O)OC(C)(C)C)CC2)cc1	PLC-gamma1 inh 11 | PLCg1 ctr inactive | PLCb3 confirm inactive
Cc1ccc2cc(CCNC(=O)C3CCCC3)c(=O)[nH]c2c1	PLC-beta3 inh 11 | PLCg1 ctr inactive | PLCb3 confirm inactive
O=C(CCc1ccccc1-c1ccccc1CCNC(=O)COCc1ccccc1)NCc1ccccc1	none
COc1ccc(NC(=O)Nc2cc(C)nn2-c2ccccc2)cc1	none
O=C(c1ccc(F)cc1F)N(Cc1ccccn1)CC1CCCO1 (stereo not drawn)	none
CCOC(=O)c1sc(N)c(C#N)c1CSc1nc2ccc(OCC)cc2[nH]1	PLC-gamma1 inh 13 | PLCg1 ctr inactive | PLCb3 confirm inactive
Cn1c(SCC(=O)OCc2ccccc2)nnc1-c1ccco1	none

Bioassay records from PubChem.
